Potency and max response data for 19 compounds are collected here from PubChem BioAssay (NCATS).

Inconclusive results are not listed. A call without a number means that no potency is given here. Values without a mark were called inactive. The source made the active and inactive calls. Unless noted, the call rests on the fitted dose curve; in most records, active means well fitted curve in the direction sought with a large enough effect; inconclusive means small, poorly fitted or top-dose-only effect, or another doubt; inactive means no such curve, though single readings can be large; an effect the other way counts as inactive or inconclusive.

Experiment [1] has as its target Calcium and integrin-binding protein 1 (Homo sapiens) (UniProt Q99828). Description: Primary qHTS for Identification of Calcium Integrin Binding Protein 1 (CIB1) Competitor (AID 1508620). Further: potency means the concentration at half of the fitted maximal effect. Put shortly:
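Fluorescence polarization competition: CIB1-GST (1 uM final) preincubated with compound 15 min at room temperature, then FITC-labeled alphaIIb peptide (100 nM final) added for another 15 min. Polarization read at Ex 480/Em 540.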
In general terms: Quantitative high-throughput screening tests each substance at several concentrations.

Experiment [2] can be described thus: Primary qHTS for small molecule stabilizers of the endoplasmic reticulum resident proteome: Secreted ER Calcium Modulated Protein (SERCaMP) assay (AID 1508630). The essentials:
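GLuc-SERCaMP-expressing SH-SY5Y cells, pretreated 16 h with compound, are challenged with thapsigargin to empty ER calcium stores; after 4 h, coelenterazine is added directly to the medium and luminescence is imaged.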

A short description of experiment [3]: Counterscreen qHTS for small molecule stabilizers of the endoplasmic reticulum resident proteome: GLuc-NoTag assay (AID 1508627).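 Further: SH-SY5Y cells given compound then 100 nM thapsigargin to empty ER calcium; series mostly up to about 76 µM.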 The essentials: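 SH-SY5Y cells stably expressing constitutively secreted GLuc (no SERCaMP tag) were pre-incubated 5 h, treated with compound for 19 h, then 100 nM thapsigargin for 4 h at 37C; medium GLuc read by coelenterazine luminescence.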
(Counterscreens check selectivity or assay interference.)

Experiment [4] in a line: Primary qHTS for inhibitors of nuclear receptor binding SET domain protein 2 (NSD2) in an isogenic RCH-ACV NSD2 p.E1099K mutant (9B) (AID 1645876). Further: nearly all actives have a fitted effect of over 70% in size.
For experiment [5], the target named is Rap guanine nucleotide exchange factor 3 (Homo sapiens) (UniProt O95398). Description: Confirmatory qHTS for antagonist of cAMP-regulated guanine nucleotide exchange factor 3 (EPAC1) (AID 1645880). Further: nearly all actives have a fitted effect of over 55% in size. The essentials:
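Nucleotide exchange uses 100 nM EPAC1, 250 nM RAP1B-BODIPY-GDP and 50 uM GDP, with compounds in a concentration-titration series. After 5 min at room temperature, fluorescence (480 nm ex/540 nm em) is read every 5 min for 30 min. Data are normalized to control ATA and DMSO.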

A short description of experiment [6]: Confirmatory qHTS for small molecule stabilizers of the endoplasmic reticulum resident proteome: Secreted ER Calcium Modulated Protein (SERCaMP) assay (AID 1508628).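 Further: SH-SY5Y cells given compound 16 h then thapsigargin 100 nM for 4 h; series mostly up to about 76 µM; nearly all actives have a fitted effect of over 40% in size.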 Put shortly: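 We seeded SH-SY5Y-GLuc-SERCaMP cells, added compounds (three concentrations in the primary run, eleven up to 76.6 uM in confirmation), incubated 16 h, depleted ER calcium with thapsigargin, and read luciferase 4 h later.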

Experiment [7] is described as follows: Cell Viability qHTS for small molecule stabilizers of the endoplasmic reticulum resident proteome (AID 1508629).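 Further: human SH-SY5Y neuroblastoma cells carrying the GLuc-SERCaMP reporter; compound exposure about 46 h in total before the viability read.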 The conditions noted are these: cell viability counter-screen, 100 nM thapsigargin for final 4 h. From the text: Assay Provider: Brandon K. Harvey Ph.D.
National Institute on Drug Abuse, National Institutes of Health, Baltimore, MD
Endoplasmic reticulum (ER) dysregulation is associated with human pathologies including neurodegenerative, cardiovascular, muscular, and diabetic conditions. Maintenance of ER calcium is critical for functions of the ER and its depletion can lead to loss of ER resident proteins, in a process termed exodosis. Therapeutic compounds capable of attenuating the redistribution of ER proteins under pathological conditions may slow or stop disease progression. To identify such compounds, we performed a quantitative high-throughput screen (qHTS) using the SERCaMP assay, which monitors secretion of ER resident proteins triggered by calcium depletion.
SERCaMP was initially developed as a reporter of ER calcium homeostasis using a Gaussia luciferase with a modified signal peptide and carboxy-terminus (GLuc-SERCaMP), modifications that confer secretion of the reporter in response to ER calcium depletion (Henderson et al., 2014). The assay was used to screen 9,501 compounds, including a collection of drugs approved by the FDA (US), EMA (EU), NHI (Japan), and HC (Canada) regulatory agencies (Huang et al., 2011). Since the SERCaMP reporter reflects the exodosis phenomenon (Trychta et al., 2018a), compounds identified in the screen have the potential to prevent exodosis by different mechanisms such as stabilizing ER calcium or augmenting ERS retrieval.
1. Henderson, M.J., Wires, E.S., Trychta, K.A., Richie, C.T., and Harvey, B.K. (2014). SERCaMP: a carboxy-terminal protein modification that enables monitoring of ER calcium homeostasis. Mol Biol Cell 25, 2828-2839.
2. Huang, R., Southall, N., Wang, Y., Yasgar, A., Shinn, P., Jadhav, A., Nguyen, D.T., and Austin, C.P. (2011). […]
9; Detection; Luminescence; ViewLux imaging system […]
7; Cell viability was measured using the CellTiter-Glo Luminescent Cell Viability Assay (Promega). […]
9; Luminescence was measured using a ViewLux CCD imaging system (Perkin Elmer) equipped with clear filters.

The target of experiment [8] is Cytochrome P450 2D6 (Homo sapiens) (UniProt P10635). Description: Cytochrome P450 family 2 subfamily D member 6 (CYP2D6) small molecule antagonists: luciferase biochemical (cell-free) qHTS assay (AID 1645840; active means well fitted curve in the direction sought with a large enough effect in the repeat runs; an effect the other way counts as inactive or inconclusive; further: series mostly up to about 57 µM; nearly all actives have a fitted effect of over 55% in size). The essentials: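 P450-Glo luminescent screen: recombinant CYP2D6 enzyme–proluciferin substrate mix preincubated with compound 10 min at room temperature, then NADPH regeneration added for 1 h at room temperature. Detection reagent added for 20 min; luciferin light read as relative luminescence units.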

Experiment [9] has as its target Cytochrome P450 2C9 (Homo sapiens) (UniProt P11712). The experiment in a line: Cytochrome P450 family 2 subfamily C member 9 (CYP2C9) small molecule antagonists: luciferase biochemical (cell-free) qHTS assay (AID 1645842; active means well fitted curve in the direction sought with a large enough effect in the repeat runs; an effect the other way counts as inactive or inconclusive; further: series mostly up to about 57 µM; nearly all actives have a fitted effect of over 55% in size). Put shortly: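 Luminescence, after 20 min with luciferin detection reagent, reflected CYP2C9 turnover during a 1 h NADPH-driven reaction at 37C. Enzyme-substrate mix contained 0.4% bovine serum albumin and was preincubated with compound 10 min at room temperature.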

Experiment [10] is described as follows: Primary qHTS for inhibitors of nuclear receptor binding SET domain protein 2 (NSD2) in an RCH-ACV wild type WT cells (2C) (AID 1645877). Further: nearly all actives have a fitted effect of over 70% in size.

Chain of Calcium and integrin-binding protein 1 (Homo sapiens) (Q99828 whole entry, looked up): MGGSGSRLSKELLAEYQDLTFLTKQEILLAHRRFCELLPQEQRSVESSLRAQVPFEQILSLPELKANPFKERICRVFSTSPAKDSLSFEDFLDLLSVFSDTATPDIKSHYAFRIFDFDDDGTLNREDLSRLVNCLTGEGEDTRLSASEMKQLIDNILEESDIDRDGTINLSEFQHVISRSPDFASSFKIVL
Chain of Rap guanine nucleotide exchange factor 3 (Homo sapiens) (O95398 whole entry, looked up): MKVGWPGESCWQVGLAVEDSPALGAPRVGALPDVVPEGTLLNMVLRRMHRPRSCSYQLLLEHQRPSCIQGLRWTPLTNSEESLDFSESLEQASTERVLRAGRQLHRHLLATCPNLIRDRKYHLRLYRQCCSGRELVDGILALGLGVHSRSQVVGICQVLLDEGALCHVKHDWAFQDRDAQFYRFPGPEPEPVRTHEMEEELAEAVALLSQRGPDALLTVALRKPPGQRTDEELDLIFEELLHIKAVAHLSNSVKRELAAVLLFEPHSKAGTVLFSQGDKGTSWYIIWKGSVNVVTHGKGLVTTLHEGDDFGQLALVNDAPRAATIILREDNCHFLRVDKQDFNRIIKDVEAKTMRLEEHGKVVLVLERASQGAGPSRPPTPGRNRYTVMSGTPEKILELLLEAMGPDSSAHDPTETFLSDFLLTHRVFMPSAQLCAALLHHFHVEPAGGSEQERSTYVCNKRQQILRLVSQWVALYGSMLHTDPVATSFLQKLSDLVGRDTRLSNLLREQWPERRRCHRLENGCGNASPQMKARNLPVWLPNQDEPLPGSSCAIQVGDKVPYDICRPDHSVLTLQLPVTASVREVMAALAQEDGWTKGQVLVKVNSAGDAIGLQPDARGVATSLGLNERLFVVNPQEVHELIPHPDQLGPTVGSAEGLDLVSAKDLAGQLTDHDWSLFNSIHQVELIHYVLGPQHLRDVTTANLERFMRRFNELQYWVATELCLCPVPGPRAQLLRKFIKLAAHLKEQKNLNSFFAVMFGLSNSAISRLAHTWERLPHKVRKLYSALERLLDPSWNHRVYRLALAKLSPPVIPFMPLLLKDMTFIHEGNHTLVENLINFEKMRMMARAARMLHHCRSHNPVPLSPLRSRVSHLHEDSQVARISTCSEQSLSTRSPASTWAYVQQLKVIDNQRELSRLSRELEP
Chain of Cytochrome P450 2D6 (Homo sapiens) (P10635 whole entry, looked up): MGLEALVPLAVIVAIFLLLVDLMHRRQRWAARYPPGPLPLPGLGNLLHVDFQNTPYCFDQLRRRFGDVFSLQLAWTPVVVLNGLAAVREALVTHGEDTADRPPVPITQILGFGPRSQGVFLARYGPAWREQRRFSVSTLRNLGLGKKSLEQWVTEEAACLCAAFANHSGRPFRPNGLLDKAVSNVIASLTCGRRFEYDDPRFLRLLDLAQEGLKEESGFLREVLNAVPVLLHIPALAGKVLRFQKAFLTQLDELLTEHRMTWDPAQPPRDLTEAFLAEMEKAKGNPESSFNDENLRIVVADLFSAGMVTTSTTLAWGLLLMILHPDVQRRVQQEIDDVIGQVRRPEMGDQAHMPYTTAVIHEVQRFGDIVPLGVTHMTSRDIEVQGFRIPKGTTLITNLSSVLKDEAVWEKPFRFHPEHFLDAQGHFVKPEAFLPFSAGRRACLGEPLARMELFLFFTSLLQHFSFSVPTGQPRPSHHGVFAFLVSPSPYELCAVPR
Chain of Cytochrome P450 2C9 (Homo sapiens) (P11712 whole entry, looked up): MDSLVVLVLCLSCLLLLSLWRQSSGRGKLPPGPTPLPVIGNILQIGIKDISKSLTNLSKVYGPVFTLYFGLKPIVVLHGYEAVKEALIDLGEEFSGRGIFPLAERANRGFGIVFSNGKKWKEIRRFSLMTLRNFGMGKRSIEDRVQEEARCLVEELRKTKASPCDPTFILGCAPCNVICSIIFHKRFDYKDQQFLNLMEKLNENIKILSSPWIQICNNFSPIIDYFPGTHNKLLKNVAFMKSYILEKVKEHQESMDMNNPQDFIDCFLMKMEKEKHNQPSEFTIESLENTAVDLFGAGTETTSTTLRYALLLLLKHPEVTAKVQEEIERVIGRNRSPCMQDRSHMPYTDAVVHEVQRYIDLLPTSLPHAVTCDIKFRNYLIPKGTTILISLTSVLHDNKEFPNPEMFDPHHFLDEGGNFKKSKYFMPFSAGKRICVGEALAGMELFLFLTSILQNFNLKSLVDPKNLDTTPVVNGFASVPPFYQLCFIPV

With `CC1(C)OC2CC3C4CC(F)C5=CC(=O)C=CC5(C)C4C(O)CC3(C)[C@]2(C(=O)CO)O1` (some centres undefined), the Potency result in experiment [1] and in [2] was “inactive” throughout.

Regarding `O=C(Nc1ccccc1)Nc1ccc(-c2ccc(C(=O)[C@H]3CCC[C@H]3C(=O)O)cc2)cc1`, the Potency result in experiment [1] and in [2] was “inactive” throughout.

Consider `CN(C)CCOc1ccc(-c2nc(-c3ccc4c(c3)CCC4=NO)c(-c3ccncc3)[nH]2)cc1`, for which the Potency entry in experiment [1] was “inactive”.

Consider `CCC(c1ccc(O)cc1)C(CC)c1ccc(O)cc1` (centres undefined), for which the Potency entry in experiment [1] and in experiment [2] was “inactive” each time.

Consider `CN1CCC[C@H]1CCO[C@](C)(c1ccccc1)c1ccc(Cl)cc1`, for which the Potency entry in [1] and in experiment [3] was “inactive” in each case.

Consider `CC1C(=O)OC2C(O)C34C5CC(C(C)(C)C)C36C(OC(=O)C6O)OC4(C(=O)O5)C12O` (centres undefined), for which the Potency entry in experiment [1] was “inactive”.

`CC(O)=C(C#N)C(=O)Nc1ccc(C(F)(F)F)cc1`: in [1], the Potency result is “inactive”.

Regarding `Cn1c(=O)c(Oc2ccc(F)cc2F)cc2cnc(NC3CCOCC3)nc21`, the Potency entry in experiment [1] and in experiment [2] was “inactive” throughout.

On to `C=CC[N+]1([C@H]2C[C@H]3[C@@H]4CC[C@H]5C[C@H](O)[C@@H](N6CCOCC6)C[C@]5(C)[C@@H]4CC[C@]3(C)[C@H]2OC(C)=O)CCCC1`, for which the Potency result in experiment [1] and in [2] was “inactive” in each case.

In the case of `Cc1cc2nc3c(=O)[nH]c(=O)nc-3n(CC(O)C(O)C(O)CO)c2cc1C` (centres undefined), the Potency in experiment [1] was 6.81 µM (active). In addition, the Potency result in [3], in [4] and in experiment [5] was “inactive” in each case.

With `O=C1C(CCC(O)c2ccc(F)cc2)C(c2ccc(O)cc2)N1c1ccc(F)cc1` (centres undefined), the Potency entry in experiment [1] and in [2] was “inactive” each time.

`COc1cc(Cl)cn2c(-c3cccc(NC4CNC4)n3)cnc12`: the Potency entry in [1] and in experiment [2] was “inactive” throughout.

As for `CCC[C@@H](NC(=O)[C@@H]1[C@H]2CCC[C@@H]2CN1C(=O)[C@@H](NC(=O)[C@@H](NC(=O)c1cnccn1)C1CCCCC1)C(C)(C)C)C(=O)C(=O)NC1CC1`, the Potency entry in experiment [1] and in experiment [2] was “inactive” in each case.

Consider `O=C1Nc2ccc(I)cc2C1=Cc1cc(Br)c(O)c(Br)c1`, for which, in [1], the Potency result is “inactive”.

In the case of `CC(C)N(CCCNC(=O)Nc1ccc(C(C)(C)C)cc1)C[C@H]1O[C@@H](n2cc(Br)c3c(N)ncnc32)[C@H](O)[C@H]1O`, the Potency entry in experiment [1] and in [2] was “inactive” each time.

As to `NS(=O)(=O)c1cc(Cl)c(Cl)c(S(N)(=O)=O)c1`, the Potency entry in experiment [1], in experiment [3], in [6], in [8], in [9] and in experiment [4] was “inactive” in each case. For the same compound, the Potency result in experiment [10] is “inactive”. Also, the max response in experiment [7] was 21%.

On to `COc1cc2c(cc1OC)[C@@H]1Cc3ccc(OC)c(OC)c3CN1CC2`, for which, in experiment [1], the Potency entry is “inactive”.

On to `CO[C@H]1/C=C\O[C@@]2(C)Oc3c(C)c(O)c4c(O)c(c5c(nc6cc(C)ccn65)c4c3C2=O)NC(=O)C(C)=CC=C[C@H](C)[C@H](O)[C@@H](C)[C@@H](O)[C@@H](C)[C@H](OC(C)=O)[C@H]1C`, for which the Potency result in [1] was “inactive”.

Regarding `CN(C)CCOc1ccc(C(=C(CCCl)c2ccccc2)c2ccccc2)cc1`, the Potency entry in experiment [1] was “inactive”.
